Screening results as filed in PubChem.
An excerpt weighted towards active compounds, which were near 19% of everything screened.
DT40 TDP1 CPT: qHTS for Inhibitors of human tyrosyl-DNA phosphodiesterase 1 (TDP1): qHTS in cells in presence of CPT. AID 686979, 2013. 12% of 420,000 active. Potency, µM (doses to about 46.2 µM), for inactives: at the top dose activity change, negative = growth inhibition, actives largely listed as inhibitors. chicken DT40 Tdp1-/-;hTDP1 cells + 20 nM CPT, ATP luminescence, 48 h; also: potency is read from the fitted curve at half-maximal effect; nearly all actives have a fitted effect of over 55% in size
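Chicken DT40 Tdp1-/- cells stably complemented with human TDP1 were seeded at 400 cells/well in medium containing 20 nM camptothecin, exposed to pin-transferred compounds, and grown at 37 °C for at least 48 hr. Viability was read as ATP luminescence.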
HT1080-NT tox: qHTS for induction of synthetic lethality in tumor cells producing 2HG: qHTS for the HT-1080-NT fibrosarcoma cell line; HT-1080-NT fibrosarcoma viability, CellTiter-Glo ATP luminescence, 48 h; Potency, µM (doses to about 46.1 µM), for inactives: at the highest dose activity, negative = less viability, most hits filed as cytotoxic; 1.6% of 360,000 active;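 also: NT is the 2HG producing partner of a matched IDH1 knockdown line; potency is read from the fitted curve at half-maximal effect; 0% = DMSO-treated cells and -100% = media-only wells without cells; nearly all actives have a fitted effect of over 55% in size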
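Read-out is CellTiter-Glo luminescence after 10 minutes at room temperature, following 48 hours' compound treatment of HT-1080-NT cells (750 cells/well, RPMI, 5% FBS, 37 degrees C).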
DT40 TDP1 no CPT: qHTS for Inhibitors of human tyrosyl-DNA phosphodiesterase 1 (TDP1): qHTS in cells in absence of CPT; AID 686978, 2013; 15% of 420,000 active; DT40 Tdp1-/- hTDP1 cells, no CPT, ATP luminescence, 48 h; Potency, µM (series often up to 46.2 µM), for the others: top-dose activity change, negative = growth inhibition, usual class: inhibitors; also: potency is read from the fitted curve at half-maximal effect; nearly all actives have a fitted effect of over 55% in size
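Chicken DT40 Tdp1-/- cells complemented with human TDP1, screened without camptothecin (DMSO vehicle only), 400 cells/well. Compounds pin-transferred, cells incubated at 37 °C for at least 48 hr. Growth read as ATP-dependent luminescence (CellTiter-Glo, 30 min at RT).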
HT1080 IDH1KD tx: qHTS for induction of synthetic lethality in tumor cells producing 2HG: qHTS for the HT-1080-IDH1KD cell line; 2% of 360,000 active; Potency, µM (titrated, usually from 46.1 µM), inactives show at the top dose activity, negative = toxicity, usual class: cytotoxic; HT-1080 IDH1 knockdown viability, ATP luminescence, 48 h;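 also: potency is read from the fitted curve at half-maximal effect; 0% = DMSO wells and -100% = cell-free medium wells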
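Assay cells: HT-1080 with IDH1 knockdown, 750 per well, RPMI/5% FBS. Exposure: 48 h at 37 °C following 2 h pre-incubation. Read: CellTiter-Glo luminescence; fitted concentration-response, curve class assigned.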
IL-1B inflam inh: qHTS for Inhibitors of Inflammasome Signaling: IL-1-beta AlphaLISA Primary Screen. THP-1 LPS/ATP IL-1B secretion, AlphaLISA, 16 h; hits give low values. activity change, % at 57.5 µM. 4.7% of 360,000 active. AID 743279, 2014; in the data active = activity change below about -50%; inconclusive = mostly about -30% to -49%
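Secreted IL-1B measured by AlphaLISA bead assay after 16 h compound exposure of THP-1 cells; compounds (final up to 57.5 uM) added 1 h before LPS (250 ng/mL) and ATP (1.25 mM) stimulation; lower signal means less secretion.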
An asterisk follows results filed as active; i = inactive; ? = inconclusive; . = not tested or not shown; [ ] = another dose, or the depositor's remark. Unless noted, calls follow the shape of the dose curve; as a rule, active = well fitted curve in the direction sought with a large enough effect; inconclusive = small, poorly fitted or top-dose-only effect, or another doubt; inactive = no such curve, though single readings can be large; an effect the other way counts as inactive or inconclusive. Unless noted, % is scaled to controls: 0 for no effect and ±100 for the full control effect.

SMILES	DT40 TDP1 CPT	HT1080-NT tox	DT40 TDP1 no CPT	HT1080 IDH1KD tx	IL-1B inflam inh
COc1ccc(C(=O)NCC(c2cccnc2)N2CCc3ccccc32)cc1 (stereo not drawn)	9.2µM*	.	?	.	.
CSc1ccc(-c2sc(Nc3ccccc3)n[n+]2-c2ccc(F)cc2)cc1	12µM*	-13%	23µM*	-4%	26
COC(=O)[C@H]1C[C@@H]1[C@H](NC(=O)c1cccnc1)c1ccccc1	5%	19%	1%	12%	4
CCN(CC)c1cc(C)c(/C=C/c2ccnc3ccccc23)cc1C	10µM*	.	13µM*	.	.
COc1ccccc1N1CCN(C(=O)NCc2cccc(C(F)(F)F)c2)CC1	1%	-18%	?	-2%	-8
O=C1NC(=O)C([N+](=O)[O-])=C(O)C1=O	0%	0%	-5%	3%	19
COc1cccc2sc(=NC(=O)c3ccc(S(=O)(=O)N4CCCCC4)cc3)n(C)c12	-28%	.	-9%	.	.
CC(=O)OC1c2c(ccc3ccc(=O)oc23)OC(C)(C)C1OC(=O)CC(C)C (stereo not drawn)	23µM*	-6%	18µM*	-4%	0
CC(c1nc2ccccc2c(=O)[nH]1)N1CCN(S(=O)(=O)c2ccc(F)c(Cl)c2)CC1 (stereo not drawn)	18µM*	-20%	?	-17%	-4
Cc1cc(S(=O)(=O)NC(=O)[C@H]2O[C@@H](n3cnc4c(N)ncnc43)[C@H](O)[C@@H]2O)ccc1Br	-19%	10%	-26%	19%	39
COc1ccc(N(CC(=O)N2CCC(Cc3ccccc3)CC2)S(C)(=O)=O)cc1	-21%	-2%	?	-3%	7
C[C@H](CO)N1C[C@H](C)[C@@H](CN(C)C(=O)Nc2ccccc2)Oc2ccc(NC(=O)Nc3ccc(C(F)(F)F)cc3)cc2C1=O	?	-27%	?	?	-10
Cc1ccc(Cn2c(CN3CCC(C(=O)NCC(C)c4ccccc4)CC3)cc3ccccc32)cc1 (stereo not drawn)	?	.	26µM*	.	.
Cc1ccc(NS(=O)(=O)c2ccc(-c3cnc(C4CC4)o3)cc2)c(C)c1	1.5µM*	?	1µM*	0.82µM*	35
O=C(N/N=C/c1ccc2c(c1)OCO2)c1cccc2ccccc12	2.1µM*	?	3.3µM*	?	2
COc1ccc(S(=O)(=O)N2CCOCC2)cc1NC(=O)CSc1ncccn1	2%	4%	-21%	4%	-1
Cc1cc(OCc2cc(C(=O)NCCN3CCCCC3CO)no2)cc(C)c1Cl (stereo not drawn)	?	?	?	?	-62*
O=C(Nc1nc(-c2ccccn2)cs1)C1CC(=O)N(c2ccc3c(c2)OCCO3)C1 (stereo not drawn)	26µM*	-17%	16µM*	-11%	23
CCC(C)NC(=O)c1cc(S(=O)(=O)N2CCCCC2)c[nH]1 (stereo not drawn)	1%	-5%	-10%	8%	4
CN(C)CCCN1c2ccccc2Sc2ccc(C(F)(F)F)cc21	?	.	24µM*	.	-62*
Cc1cc(O)cc(C)c1NS(=O)(=O)c1ccc2ccccc2c1	?	-2%	26µM*	-8%	1
Cc1cc2nnc(SCC(=O)NCc3cccs3)n2c2ccccc12	0%	13%	4%	11%	0
O=C(NNC(=O)c1ccc2ccccc2c1O)NC1CCCCC1	-16%	2%	2%	0%	-26
N/C(Cc1cccc2ccccc12)=N\OC(=O)c1ccc2c(c1)OCO2	16µM*	-4%	21µM*	-1%	16
CN(C(=O)CN(c1ccccc1)S(=O)(=O)c1ccc(F)cc1)C1CCS(=O)(=O)C1 (stereo not drawn)	-6%	3%	-7%	6%	16
SMILES	DT40 TDP1 CPT	HT1080-NT tox	DT40 TDP1 no CPT	HT1080 IDH1KD tx	IL-1B inflam inh
O=C(C1=COCCO1)N1CCN(C(c2ccccc2)c2ccccc2)CC1	-25%	-10%	?	3%	-3
COC(=O)c1ccc(N2CCN(S(=O)(=O)c3ccc4ccccc4c3)CC2)c([N+](=O)[O-])c1	16µM*	-9%	21µM*	-9%	-13
Cc1cccc(C(=O)Nc2ccc(C(=O)OCc3cc(=O)n4c(C)csc4n3)cc2)c1	?	.	16µM*	.	.
CC1(C)CC(=O)C2=C(C1)OC(N)=C(C#N)C21C(=O)N(Cc2ccccc2Cl)c2ccccc21 (stereo not drawn)	?	-1%	23µM*	1%	0
Cc1oc2ccc(O)cc2c1C(=O)c1ccc(F)cc1	-25%	1%	-12%	-3%	?
CC(C)(C)c1ccc(/C=C2\Oc3cc(O)ccc3C2=O)cc1	21µM*	?	?	?	-74*
Cc1ccccc1P(=O)(c1ccccc1)c1ccccc1C	?	0%	18µM*	-20%	4
COc1cc(-c2nc(S(=O)(=O)c3ccc(Br)cc3)c(N3CCOCC3)o2)cc(OC)c1OC	12µM*	.	8.2µM*	.	.
Cc1ccc2nc(N(CCCN(C)C)C(=O)c3ccc(Br)s3)sc2c1	?	?	23µM*	?	-79*
Cc1c(NC(=O)c2ccc(NS(=O)(=O)c3ccc(F)c(F)c3)cc2)c(=O)n(-c2ccccc2)n1C	-1%	5%	-4%	0%	3
CCN(C(=O)COC(=O)/C=C/c1cccc(Br)c1)C1CCS(=O)(=O)C1 (stereo not drawn)	3%	-2%	-10%	0%	i
Cc1ccc(Cc2c(-c3ccc(F)cc3)nc3c(Cl)cc(C(F)(F)F)cn23)cc1	-30%	-11%	-15%	-7%	12
Fc1cc(F)cc(NC(=S)Nc2ccccc2N2CCOCC2)c1	-15%	5%	26µM*	-5%	-9
CN(C)c1ccc(NC(=S)c2ccccn2)cc1	4.6µM*	?	5.2µM*	?	-5
CN1c2cccc3cccc(c23)N(C)C1(C)C	-15%	9%	-13%	24%	0
CCN(CC)C(=O)C1=C(C)N(CCC2=CCCCC2)C(=O)C(CC(=O)NCc2cccc3ccccc23)C1 (stereo not drawn)	16µM*	?	?	?	-57*
O=C(c1cc2nc(-c3ccc(F)cc3)cc(C(F)(F)F)n2n1)N1CCCCC1c1cccnc1 (stereo not drawn)	13µM*	?	9.2µM*	18µM*	-62*
FC(F)(F)c1ccc(N2CCOCC2)c(Nc2nc3ccccc3n3cnnc23)c1	?	?	?	?	-61*
CCOc1ccc(C(=O)/C=C/c2ccc(SC)cc2)cc1	?	1%	?	?	-19
